Data as given in a collection of fitness landscapes (doi:10.1016/j.celrep.2020.107928).
Over roughly 81,000 sequences, “one-hybrid fitness for binding parS DNA” has its median near -0.17; the highest 2% begin near 0.51. This excerpt belongs to a sample that is enriched for the highest values.

B1: Caulobacter ParB omega fusion; a variant is named by its letters at X, in order, B8GW30 (parent)
chain: MESVVVGEPGMSEGRRGLGRGLSALLGEVDAAPAQAPGEQLGGSREAPIEILQRNPDQPRRTFREEDLEDLSNSIREKGVLQPILVRPSPDTAGEYQIVAGERAWRAAQRAGLKTVPIMVRELDDLAVLEIGIIENVQRADLNVLEEALSYKVLMEKFERTQENIAQTIGKSXSHVANXMRLLXLPDEVQSYLVSGELTAXHARAIAAAADPVALAKQIIEGGLSVRETEALARKAPNLSAGKSKGGRPPRVKDTDTQALESDLSSVLGLDVSIDHRGSTGTLTITYATLEQLDDLCNRLTRGI

Variants of: B1
Test: one-hybrid fitness for binding parS DNA (scaled: cognate 1, non-cognate 0); higher = stronger binding
Conditions: with parS DNA site
Procedure, shortened: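 Selection: bacterial one-hybrid in E. coli USO, HIS3 reporter with the site 19 bp from the promoter, 48 hours at 37°C on M9-minus-histidine plus 0.1 mM IPTG and 5 mM 3-AT. Libraries were Caulobacter ParB with four randomised specificity codons, sequenced on Illumina before and after selection. Fitness is the rescaled log change in variant-to-wild-type read ratio, anchored to the cognate and non-cognate sites.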

Row | Variant | one-hybrid fitness for binding parS DNA
1 | IYQL | ≤ 0.2
2 | WAPR | ≤ 0.2
3 | MWAV | ≤ 0.2
4 | ANEG | ≤ 0.2
5 | LPHA | ≤ 0.2
6 | SKVC | ≤ 0.2
7 | PETH | ≤ 0.2
8 | RRCA | 0.761
9 | DRCA | ≤ 0.2
10 | DRLA | ≤ 0.2
11 | RRLA | 0.815
12 | NRCA | ≤ 0.2
13 | RRDA | 0.851
14 | NRLA | ≤ 0.2
15 | NRNA | ≤ 0.2
16 | RRNA | 0.627
17 | DRNA | ≤ 0.2
18 | QLGG | ≤ 0.2
19 | IAPM | ≤ 0.2
20 | RPYR | ≤ 0.2
21 | TTSM | ≤ 0.2
22 | ICYT | ≤ 0.2
23 | SEWR | ≤ 0.2
24 | RRRA | 0.501

Row | Variant | one-hybrid fitness for binding parS DNA
25 | NRYA | ≤ 0.2
26 | RRYA | 0.813
27 | DLNV | ≤ 0.2
28 | GSGS | ≤ 0.2
29 | YIFC | ≤ 0.2
30 | INTG | ≤ 0.2
31 | RVEK | ≤ 0.2
32 | RVEM | 0.231
33 | RVED | ≤ 0.2
34 | RVEN | 0.294
35 | RVEG | 0.813
36 | RVEI | ≤ 0.2
37 | RVEH | ≤ 0.2
38 | RVET | 0.691
39 | RVEP | ≤ 0.2
40 | RVEF | ≤ 0.2
41 | RVEC | 0.805
42 | RVES | 0.948
43 | HNSL | ≤ 0.2
44 | FLAG | ≤ 0.2
45 | RRQE | ≤ 0.2
46 | SFER | ≤ 0.2
47 | HAWC | ≤ 0.2
48 | PTHS | ≤ 0.2

Row | Variant | one-hybrid fitness for binding parS DNA
49 | NYFA | ≤ 0.2
50 | RYAA | 0.559
51 | PYFA | ≤ 0.2
52 | RYFA | 0.573
53 | NNWM | ≤ 0.2
54 | DTAQ | ≤ 0.2
55 | AYES | ≤ 0.2
56 | PDYS | ≤ 0.2
57 | LGYC | ≤ 0.2
58 | PVSM | ≤ 0.2
59 | RIKA | 0.745
60 | NIVA | ≤ 0.2
61 | RIVA | 0.585
62 | YQPY | ≤ 0.2
63 | GEYG | ≤ 0.2
64 | TWSS | ≤ 0.2
65 | LCRP | ≤ 0.2
66 | RKDG | 0.939
67 | RKNQ | ≤ 0.2
68 | RKNR | ≤ 0.2
69 | RKDH | 0.231
70 | RKDN | 0.329
71 | RKNG | 0.907
72 | TSWS | ≤ 0.2

Row | Variant | one-hybrid fitness for binding parS DNA
73 | KARL | ≤ 0.2
74 | PVGS | ≤ 0.2
75 | QVWC | ≤ 0.2
76 | RHAY | 0.403
77 | RHAT | 0.865
78 | RHFN | 0.319
79 | RHFP | ≤ 0.2
80 | RHAM | 0.28
81 | RHFT | 0.707
82 | HWFS | ≤ 0.2
83 | RPMV | ≤ 0.2
84 | ETTA | ≤ 0.2
85 | SPEG | ≤ 0.2
86 | RESC | 0.215
87 | RSSC | 0.966
88 | RSSH | ≤ 0.2
89 | RPSC | ≤ 0.2
90 | RSSN | 0.436
91 | RCSC | 0.961
92 | TKKI | ≤ 0.2
93 | QGCC | ≤ 0.2
94 | LEMT | ≤ 0.2
95 | CTGE | ≤ 0.2
96 | VMPA | ≤ 0.2

Row | Variant | one-hybrid fitness for binding parS DNA
97 | NSSL | ≤ 0.2
98 | RLIH | 0.21
99 | RLPT | 0.58
100 | RLID | ≤ 0.2
101 | RLPK | ≤ 0.2
102 | RLPQ | ≤ 0.2
103 | RLIT | 0.795
104 | TGTF | ≤ 0.2
105 | DRTR | ≤ 0.2
106 | QHDH | ≤ 0.2
107 | KIRG | ≤ 0.2
108 | MVRP | ≤ 0.2
109 | RAAT | 0.909
110 | RAFH | 0.204
111 | RAFD | ≤ 0.2
112 | RAAF | 0.242
113 | RAFT | 0.847
114 | RAAK | ≤ 0.2
115 | CANR | ≤ 0.2
116 | WEPV | ≤ 0.2
117 | HEHL | ≤ 0.2
118 | CTTW | ≤ 0.2
119 | FEAS | ≤ 0.2
120 | DTAA | ≤ 0.2

Row | Variant | one-hybrid fitness for binding parS DNA
121 | DTFA | ≤ 0.2
122 | RTFA | 0.592
123 | RTAA | 0.579
124 | QTHE | ≤ 0.2
125 | PSQT | ≤ 0.2
126 | QCPA | ≤ 0.2
127 | YTPS | ≤ 0.2
128 | DLFA | ≤ 0.2
129 | RLFA | 0.606
130 | RLAA | 0.582
131 | DLAA | ≤ 0.2
132 | KLFA | ≤ 0.2
133 | NLAA | ≤ 0.2
134 | IAKG | ≤ 0.2
135 | FVAR | ≤ 0.2
136 | RFID | ≤ 0.2
137 | RFWP | ≤ 0.2
138 | RFPG | 0.502
139 | RFIP | ≤ 0.2
140 | RFIG | 0.685
141 | NFIG | ≤ 0.2
142 | RFWS | 0.836
143 | RFIH | ≤ 0.2
144 | RFIC | 0.657

Row | Variant | one-hybrid fitness for binding parS DNA
145 | RFWN | ≤ 0.2
146 | RFIS | 0.777
147 | RFPC | 0.424
148 | EHMG | ≤ 0.2
149 | LHVL | ≤ 0.2
150 | AIIN | ≤ 0.2
151 | FIYG | ≤ 0.2
152 | PRHT | ≤ 0.2
153 | KCHS | ≤ 0.2
154 | KAGT | ≤ 0.2
155 | QCPW | ≤ 0.2
156 | RFRD | ≤ 0.2
157 | RFLS | 0.997
158 | RFPD | ≤ 0.2
159 | RFRS | 0.954
160 | RFYS | 1.01
161 | RFLD | ≤ 0.2
162 | RFLN | 0.415
163 | RFRN | 0.429
164 | RFYD | ≤ 0.2
165 | RFPS | 0.551
166 | RFPH | ≤ 0.2
167 | RFYP | ≤ 0.2
168 | PVIC | ≤ 0.2

Row | Variant | one-hybrid fitness for binding parS DNA
169 | MHEG | ≤ 0.2
170 | VPDG | ≤ 0.2
171 | LNYC | ≤ 0.2
172 | HRFQ | ≤ 0.2
173 | VPPW | ≤ 0.2
174 | DFQA | ≤ 0.2
175 | RFYA | 0.578
176 | NFRA | ≤ 0.2
177 | RFPA | ≤ 0.2
178 | RFRA | 0.602
179 | SFRA | ≤ 0.2
180 | RFCA | 0.518
181 | RFQA | 0.579
182 | RFIA | 0.373
183 | KFQA | ≤ 0.2
184 | ANER | ≤ 0.2
185 | NGTK | ≤ 0.2
186 | GATP | ≤ 0.2
187 | TTRY | ≤ 0.2
188 | HALT | ≤ 0.2
189 | WTPL | ≤ 0.2
190 | KHYV | ≤ 0.2
191 | QFRS | ≤ 0.2
192 | NFGT | ≤ 0.2

Row | Variant | one-hybrid fitness for binding parS DNA
193 | DFDT | ≤ 0.2
194 | RFWD | ≤ 0.2
195 | RFDR | ≤ 0.2
196 | RFGP | ≤ 0.2
197 | DFHT | ≤ 0.2
198 | RFGT | 0.775
199 | RFWT | 0.649
200 | RFDT | 0.693
201 | RFHD | ≤ 0.2
202 | NFWT | ≤ 0.2
203 | RFHT | 0.853
204 | FTEL | ≤ 0.2
205 | WFGR | ≤ 0.2
206 | AVPM | ≤ 0.2
207 | IHAA | ≤ 0.2
208 | GDDN | ≤ 0.2
209 | RFRT | 0.9
210 | RFSN | 0.377
211 | SFCT | ≤ 0.2
212 | RFST | 0.841
213 | RFCR | ≤ 0.2
214 | NFST | ≤ 0.2
215 | RFCT | 0.725
216 | NFRT | ≤ 0.2

Row | Variant | one-hybrid fitness for binding parS DNA
217 | RFRH | 0.219
218 | RFYT | 0.801
219 | RFIT | 0.508
220 | RFPT | 0.376
221 | SRLA | ≤ 0.2
222 | RPYM | ≤ 0.2
223 | QLWS | ≤ 0.2
224 | QWRP | ≤ 0.2
225 | YTDG | ≤ 0.2
226 | VYTC | ≤ 0.2
227 | AQSP | ≤ 0.2
228 | FRLV | ≤ 0.2
229 | MRTY | ≤ 0.2
230 | RFNN | 0.411
231 | RFNP | ≤ 0.2
232 | RFQD | ≤ 0.2
233 | RFQT | 0.8
234 | RFNT | 0.862
235 | RFLP | ≤ 0.2
236 | DFLT | ≤ 0.2
237 | RFQP | ≤ 0.2
238 | RFLT | 0.75
239 | WYGN | ≤ 0.2
240 | YMRM | ≤ 0.2

Row | Variant | one-hybrid fitness for binding parS DNA
241 | YQRV | ≤ 0.2
242 | AIED | ≤ 0.2
243 | TPRA | ≤ 0.2
244 | QTSF | ≤ 0.2
245 | AAYQ | ≤ 0.2
246 | WMAR | ≤ 0.2
247 | RVKY | 0.664
248 | RVLY | 0.508
249 | RVDY | 0.427
250 | RCLY | 0.49
251 | RVYY | 0.495
252 | RVVY | 0.413
253 | RVRY | 0.583
254 | TIST | ≤ 0.2
255 | CHTY | ≤ 0.2
256 | TCYR | ≤ 0.2
257 | QKCY | ≤ 0.2
258 | TNVQ | ≤ 0.2
259 | CETD | ≤ 0.2
260 | ADRH | ≤ 0.2
261 | QVQF | ≤ 0.2
262 | RRIS | 0.753
263 | RRRH | 0.592
264 | RRYD | ≤ 0.2

Row | Variant | one-hybrid fitness for binding parS DNA
265 | RRYP | ≤ 0.2
266 | RRIN | 0.304
267 | RRWP | ≤ 0.2
268 | RRYS | 0.68
269 | RRWD | ≤ 0.2
270 | RRYH | ≤ 0.2
271 | RRWS | 0.772
272 | RRDH | ≤ 0.2
273 | RRIH | ≤ 0.2
274 | VFKT | ≤ 0.2
275 | HRKK | ≤ 0.2
276 | QLWG | ≤ 0.2
277 | RFHY | 0.462
278 | RRLN | 0.396
279 | RRPD | ≤ 0.2
280 | RRPS | 0.757
281 | RRRS | 0.67
282 | RRRD | ≤ 0.2
283 | RRLD | ≤ 0.2
284 | RRPN | 0.246
285 | RRLS | 0.701
286 | RRRP | 0.203
287 | MLQR | ≤ 0.2
288 | HTWN | ≤ 0.2

Row | Variant | one-hybrid fitness for binding parS DNA
289 | YCLV | ≤ 0.2
290 | VKKI | ≤ 0.2
291 | VDFT | ≤ 0.2
292 | LALR | ≤ 0.2
293 | QPAK | ≤ 0.2
294 | VVMR | ≤ 0.2
295 | VDRK | ≤ 0.2
296 | NEFY | ≤ 0.2
297 | RKIP | ≤ 0.2
298 | RKLP | ≤ 0.2
299 | RKYP | ≤ 0.2
300 | RKYS | 0.857
301 | RKPN | ≤ 0.2
302 | RKIS | 0.958
303 | RKYH | ≤ 0.2
304 | RKPH | ≤ 0.2
305 | RKID | ≤ 0.2
306 | RKLD | ≤ 0.2
307 | RKPS | 0.682
308 | RKLS | 0.876
